We go through 14 compounds from ChEMBL document CHEMBL3433997, “St. Jude Leishmania screening dataset” (2016).

This assay has as its target Glucose transporter (Leishmania mexicana) (UniProt O61059). Briefly: ST_JUDE_LEISH: Cytotoxicity at 2uM final concentration against transgenic Leishmania Mexicana promastigotes LmGT2 that are glucose transport deficient and complemented with the L. Mexicana glucose transporter 2. Activity is measured by DNA content using SYBR green in vitro. Format: functional.
For orientation: inhibition means the relative decrease from the control value, in per cent. Take `CC1(C)[C@H]2CC[C@@H](CNc3nc(NCCc4c[nH]cn4)nc(NCc4cc(F)ccc4F)n3)[C@@H]1C2`: the inhibition was 1.36%.

For the compound `CC(C)N1CCC(N(Cc2ccc(-c3ccc(C(F)(F)F)cc3)cc2)C(=O)Cn2c(CCc3cccc(F)c3F)cc(=O)c3ccccc32)CC1`, the inhibition worked out at 1.16%.

On to `CC(=O)Nc1ccc(CN2CCC(NC(=O)c3ccc(-c4cccc(Cl)c4)s3)CC2)cc1`, for which the inhibition was determined as 2.8%.

With `COc1ccc(Oc2ccc(Nc3ccnc4ccc(C(F)(F)F)cc34)cc2)cc1OC`, the inhibition amounted to 12.3%.

`COCCCN=C(S)NN=C(C)c1ccccn1`: the inhibition worked out at 0%.

As for `COc1ccc(CNC(=O)NC2CCN(c3ccnc(Nc4cc(OC)c(OC)c(OC)c4)n3)C2)cc1` (centres undefined), the inhibition is -1.15%.

Take `Cc1cc(-c2ccc3c(c2)CCN(CCCOc2ccc4c(c2)CCN4C(=O)/C=C/c2ccccc2Cl)CC3)no1`: the inhibition turned out to be 4.78%.

With `CN(C)c1ccc(CN2CCC(NC(=O)c3ccc(-c4cccc(Cl)c4)s3)CC2)cc1`, the inhibition was 0.31%.

On to `O=C(Cn1c(=O)cnc2ccccc21)Nc1cccc(C(=O)Nc2cccc(C(F)(F)F)c2)c1`, for which the inhibition was found to be 1.93%.

Regarding `O=C(CCCC(=O)Nc1ccc(C2=NCCN2)cc1)Nc1ccc(C2=NCCN2)cc1`, the inhibition is -0.14%.

Consider `COCCn1c(-c2nc(-c3ccc(F)cc3)cnc2N)nc2ccccc21`, for which the inhibition is -0.94%.

In the case of `Cc1ccc2c(c1)NCC21CCN(C[C@@H](O)C2CCN(c3cc(C#N)ccn3)CC2)CC1C` (some centres undefined), the inhibition is -3.72%.

For `Cc1ccoc1C(=O)Nc1cccc(-c2cccc(-c3nc4cc(C(F)(F)F)ccc4[nH]3)c2)c1`, the inhibition is -0.44%.

With `O=C(Nc1ccc2c(c1)CCN2C1CCN(Cc2cccc(F)c2F)C1)c1ccco1` (centres undefined), the inhibition is 2.93%.
